Laboratory results published in PubChem BioAssay (NCI).
This is part of a sample that, as a whole, favours compounds with a hit. Of some 79,000 tested, about 15% had one in any assay. Calls of active or inactive are those of the source. Cut-off read from the data, not from the text of the source: active = growth inhibition above about 70%; inactive = the rest.

Experiments:
[1] = NCI Yeast Anticancer Drug Screen. Data for the rad50 strain (AID 155);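 note: 0% = growth of vehicle-only cultures of the same strain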; details: S. cerevisiae rad50 strain growth inhibition; at 50.0 µM; hits give high values
Outline: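 Readout: growth inhibition relative to vehicle-treated cultures. Compound exposure was carried out in a genetically defined yeast strain deficient in DNA damage repair.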

[2] = NCI Yeast Anticancer Drug Screen. Data for the mec2-1 strain (AID 157); details: S. cerevisiae mec2-1 strain, at 50.0 µM, hits give high values
Outline: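 Each compound was tested on mec2-1 yeast, a strain altered in DNA damage repair or cell cycle control. Growth inhibition is reported relative to vehicle.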

[3] = NCI Yeast Anticancer Drug Screen. Data for the sgs1 mgt1 strain (AID 161);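 note: 0% = growth of cultures given vehicle only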; details: S. cerevisiae sgs1 mgt1 strain, at 50.0 µM, hits give high values
Outline: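 Read-out: growth inhibition vs vehicle controls. Cells: mutant yeast strain deficient in DNA damage repair.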

[4] = NCI Yeast Anticancer Drug Screen. Data for the cln2 rad14 strain (AID 165);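 note: 0% = growth equal to vehicle treated cultures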; details: S. cerevisiae cln2 rad14 strain, at 50.0 µM, hits give high values
Outline: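 Test compounds were added to cln2 rad14 yeast cultures; inhibition of growth was then determined by comparison with vehicle treatment.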

[5] = NCI Yeast Anticancer Drug Screen. Data for the bub3 strain (AID 167); details: S. cerevisiae bub3 mutant strain, at 50.0 µM, hits give high values
Outline: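 Readout: yeast growth inhibition, expressed relative to vehicle-only wells. The test organism is a mutant strain from a panel with lesions in DNA repair or checkpoint genes.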

[6] = NCI Yeast Anticancer Drug Screen. Data for the mlh1 rad18 strain (AID 175); details: S. cerevisiae mlh1 rad18 strain growth inhibition; at 50.0 µM; hits give high values
Outline: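 Inhibition values reflect reduced growth of mutant yeast versus vehicle-treated controls following compound exposure; the mutations affect DNA damage repair.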

Measured: growth inhibition

Cn1cnc([N+](=O)[O-])c1Sc1nc(N)nc2c1ncn2C1OC(CO)C(O)C1O (stereo unspecified)
inactive: [1] -9.3% | [2] 20.3% | [3] 15.6% | [4] 25.1% | [5] 14.2% | [6] -8.5%

O=C1c2ccccc2C(=O)N1CCn1nc(-c2ccccc2)cc(-c2ccccc2)c1=O
inactive: [1] 1.85% | [2] -2.35% | [3] -25.5% | [4] 7.9% | [5] 39% | [6] -8.6%

NC(=O)c1ccc[n+](-c2ccc([N+](=O)[O-])cc2[N+](=O)[O-])c1
inactive: [2] 54.6% | [4] 39.8% | [5] 17.3% | [6] 63.4%
active: [1] 79.3% | [3] 80.2%

Oc1cc2c(cc1C(c1ccc3c(c1)OCO3)N1CCCC1)OCO2 (stereo unspecified)
inactive: [1] -4.9% | [2] -9.35% | [3] 8.25% | [4] -27.6% | [5] 19.8% | [6] 28.4%

CCC(=O)CCN(CC)CC
inactive: [1] -39.6% | [2] -33.3% | [3] -55.8% | [4] -5% | [5] -35.3% | [6] -40.4%

COC(=O)NC1(NC(=O)OC)NC(=O)c2cc(OC)c(OC)cc2N1
inactive: [1] 6.25% | [2] -10.4% | [3] 27.4% | [4] -16.5% | [5] 6.55% | [6] 5.75%

CCCCCN(C=O)c1ccccc1
inactive: [1] -4.25% | [2] -13.7% | [3] -19.9% | [4] -13.6% | [5] -7.4% | [6] -2.5%

O=C(NCCc1ccccc1)[C@H]1CCCC[C@@H]1CCO
inactive: [1] 19.4% | [2] 0.85% | [3] -31.9% | [4] 0.4% | [5] -39.8% | [6] -28.6%

CCOC(C)C(=O)C=O (stereo unspecified)
inactive: [1] -17.9% | [2] -13.6% | [3] -17.2% | [4] -4.55% | [5] -13.4% | [6] -8.4%

Cc1ccc(N=C(Nc2ccc(C)cc2)C(c2ccccc2)c2ccccc2)cc1
inactive: [1] 12% | [2] -1.85% | [3] 5.9% | [4] 7.65% | [5] 6.5% | [6] 30.6%

CN1CC2=C(C1)C(N(C(=O)c1ccc(-c3ccccc3)cc1)C(=O)c1ccc(-c3ccccc3)cc1)=NCN2
inactive: [1] 11.4% | [2] 3.25% | [3] 16.1% | [4] 10.6% | [5] 0.6% | [6] 21.6%

C1=CC(=C(c2ccccc2)c2ccccc2)C=C1
inactive: [1] -17.1% | [2] -16.9% | [3] -4.5% | [4] -19.2% | [5] -2.75% | [6] -1.9%

CCOC(=O)C(C(=O)OCC)C(=O)C(C)(C)C
inactive: [1] 25.8% | [2] 0.3% | [3] 0.7% | [4] 11.2% | [5] 30.5% | [6] 18.9%

Cc1ccc(C(=N)c2ccccc2Cc2cccc3ccccc23)c2ccccc12
inactive: [1] 12.4% | [2] -22.1% | [3] -30.2% | [4] -36.9% | [5] -34.4% | [6] -15.6%

C(=C/c1ccccc1)/CN1CCCCC1
inactive: [1] 29.4% | [2] 19.4% | [3] 36% | [4] 11.4% | [5] 37.2% | [6] 29.4%

O=C(Nc1nc2ccccc2n1Cc1ccc(Cl)cc1)C(=O)NC12CC3CC(CC(C3)C1)C2
inactive: [1] -9% | [2] -24.5% | [3] 1% | [4] -0.6% | [5] 6.8% | [6] -8.6%

Nc1ccc(CC(N)C(=O)O)cc1 (stereo unspecified)
inactive: [1] -2.7% | [2] -12.8% | [3] -22.3% | [4] -5.6% | [5] -6.55% | [6] -13.3%

O=C(CCBr)OCCOc1ccccc1
inactive: [1] 1.55% | [2] -3.6% | [3] 4.2% | [4] -39.8% | [5] 4.95% | [6] 2.7%

Nc1ccccc1N=Cc1cc(F)ccc1[N+](=O)[O-]
inactive: [1] 0.05% | [2] 4.4% | [3] 28.2% | [4] -48.9% | [5] 4.4% | [6] 1.35%

CC1c2c(cc(=O)n(C)c2O)C(=O)N1C (stereo unspecified)
inactive: [1] 2.15% | [2] 0.7% | [3] -7.85% | [4] -6.2% | [5] -9% | [6] -2.85%

CN1[C@@H]2C[C@@H](OC(=O)[C@H](CO)c3ccccc3)C[C@H]1[C@@H]1O[C@@H]12
inactive: [1] -1.3% | [2] 2.4% | [3] -33.7% | [4] -20.4% | [5] -10.3% | [6] 5.6%

COc1ccc(C(O)(CCN2CCOCC2)c2ccc3c(c2)OCO3)cc1 (stereo unspecified)
inactive: [1] -8.4% | [2] 9.2% | [3] -7.7% | [4] -47.4% | [5] 8.6% | [6] -0.3%

CC1=C(C(=O)Nc2ccc(Cl)c(C(=O)OC(C)C)c2)SCCO1
inactive: [1] 44.9% | [2] 7.35% | [3] 5.15% | [4] 4.05% | [5] 25.4% | [6] 0.45%

O=[N+]([O-])c1c(Nc2ccccc2)ncnc1Nc1ccccc1
inactive: [1] -33.9% | [2] -15.9% | [3] -9.6% | [4] 3.45% | [5] -10.6% | [6] 1.05%

Nc1nc2c(c(=O)[nH]1)CN(c1ccc(S(N)(=O)=O)cc1)CN2
inactive: [1] 25.9% | [2] -24.6% | [3] 0.5% | [4] -7.45% | [5] -26.4% | [6] -12.3%

CSc1cc(Br)ccc1-n1c(C(=O)c2ccccc2)c(SC)n(-c2ccccc2)c1=O
inactive: [1] -0.05% | [2] 21.3% | [3] 20.6% | [4] 7.65% | [5] 15.7% | [6] 5.05%

CCOC(=O)c1cn2c(nc1=O)N[C@H]1CCCC[C@@H]12
inactive: [1] 37.8% | [2] 11.1% | [3] 0.4% | [4] -2.45% | [5] 8.4% | [6] -1%

CCC(CC)NCCCNc1cc(OC)cc2cccnc12
inactive: [1] 20.8% | [2] 33.6% | [3] 53.8% | [4] 4.65% | [5] 30.9% | [6] 48.6%

COC(=O)c1cc([N+](=O)[O-])cc2ccccc12
inactive: [1] 35.8% | [2] -24.6% | [3] 19.1% | [4] 11.3% | [5] 23.1% | [6] 0.65%

CNc1nc(N)nc(N)c1N1CCN(c2ccc(C(=O)O)cc2)CC1
inactive: [1] 13.3% | [2] -0.8% | [3] 19.8% | [4] 9.95% | [5] 17.2% | [6] 16.6%

Nc1cccc(SC2CC(=O)N(c3ccc4c(c3)OCO4)C2=O)c1 (stereo unspecified)
active: [1] 90.4% | [2] 92.8% | [3] 91.5% | [4] 79.2% | [5] 91.7% | [6] 85.3%

CC(=O)NC(C)Cc1ccc(C(=O)O)cc1 (stereo unspecified)
inactive: [1] 13.9% | [2] -6.25% | [3] -8.5% | [4] -36.4% | [5] -4.5% | [6] 12.6%

Nc1nc(Br)nc2ncn(C3CC(O)C(CO)O3)c12 (stereo unspecified)
inactive: [1] 20.1% | [2] 3.8% | [3] 18.3% | [4] -2.25% | [5] -0.85% | [6] -4.9%

COc1ccc(NC(=O)C(F)(F)F)cc1
inactive: [1] 9.3% | [2] 3.85% | [3] 10.4% | [4] -2.2% | [5] 0.55% | [6] 1.75%

C=CCOC(=O)CC(=O)OCC=C
inactive: [1] 0.6% | [2] 1.7% | [3] 0.35% | [4] -4% | [5] 3.05% | [6] -5.9%

CN(c1ccccc1)C1C(=O)N(c2ccccc2)C1/C=C/c1ccccc1 (stereo unspecified)
inactive: [1] -8.7% | [2] 0.8% | [3] 13.3% | [4] 29.4% | [5] 11.9% | [6] 39.1%

O=C(NNc1nc(N2CCOCC2)nc(N2CCOCC2)n1)c1ccccc1
inactive: [1] 16.6% | [2] 5.15% | [3] 10.9% | [4] 15.3% | [5] -5.05% | [6] -4.3%

CCCCC(=O)c1ccc2ccccc2c1O
inactive: [1] 6.9% | [2] -6.35% | [3] 3.9% | [4] -18% | [5] -6.3% | [6] 6.8%

C=CCNC(=S)NC=C(C(N)=O)C(N)=O
inactive: [1] -25.9% | [2] -33% | [3] -22.5% | [4] -19.5% | [5] -4.9% | [6] -19.9%

c1ccc([Si](c2ccccc2)(c2ccccc2)c2ccc(-c3ccc([Si](c4ccccc4)(c4ccccc4)c4ccccc4)cc3)cc2)cc1
inactive: [1] 1.1% | [2] -0.75% | [3] -8.3% | [4] -4.35% | [5] -0.05% | [6] -15.9%

C[CH2][Sn]([CH2]C)([O]C(=O)c1ccc(F)cc1)[O][Sn]([CH2]C)([CH2]C)[O]C(=O)c1ccc(F)cc1
inactive: [1] -7.3% | [2] -2.8% | [3] -16.4% | [4] 23.6% | [5] 12.6% | [6] -9.05%
